Results taken from ChEMBL document CHEMBL4303097 (2020).
In all, about 1,500 compounds were measured (“Inhibition index”: median about 0.17, highest 2% from about 1.3 on). For the sample, the highest values were picked, then their nearest neighbours and some compounds at random.

Each compound was assayed on SARS-CoV-2 (assay: Inhibition of cell viability relative to arbidol control (inhibition index > 1 indicates higher activity) measured by fluorescence (OD590nm) in Vero E6 cells infected with SARS-CoV-2 (strain BavPat1) at MOI 0.002 after 72hrs).
Type: functional, Chlorocebus sabaeus, Vero C1008
Work on `CCCCc1oc2ccccc2c1C(=O)c1cc(I)c(OCCN(CC)CC)c(I)c1.Cl` [AMIODARONE HYDROCHLORIDE] yielded an Inhibition index of -0.1051. With `CC(=O)OCC1=C(C(=O)[O-])N2C(=O)[C@@H](NC(=O)Cc3cccs3)[C@H]2SC1.[Na+]` [CEPHALOTHIN SODIUM] the Inhibition index was 0.1149. Work on `N[C@@H]1CONC1=O` [CYCLOSERINE] yielded an Inhibition index of 1.427. `COc1cc(NC(C)CCCN)c2ncccc2c1.O=P(O)(O)O.O=P(O)(O)O` (stereo not given) [PRIMAQUINE PHOSPHATE] was tested, and the Inhibition index was 0.6817. Compound `CC(=O)S[C@@H]1CC2=CC(=O)CC[C@]2(C)[C@H]2CC[C@@]3(C)[C@@H](CC[C@@]34CCC(=O)O4)[C@H]12` [SPIRONOLACTONE] has an Inhibition index of 0.4829. Work on `CO/N=C(\C(=O)N[C@@H]1C(=O)N2C(C(=O)OC(C)OC(C)=O)=C(COC(N)=O)CS[C@H]12)c1ccco1` (stereo not given in full) [CEFUROXIME AXETIL] yielded an Inhibition index of 0.1456. With `C#C[C@]1(O)CC[C@H]2[C@@H]3[C@H](C)CC4=C(CCC(=O)C4)[C@H]3CC[C@@]21C` [TIBOLONE] the Inhibition index was 0.3794. Work on `Cc1cc(C2CCCCC2)n(O)c(=O)c1.NCCO` [CICLOPIROX OLAMINE] yielded an Inhibition index of 0.2225. For `CN(C)C(=N)NC(=N)N.Cl` [METFORMIN HYDROCHLORIDE], the Inhibition index was 0.00269. `Cl.Cl.Fc1ccc(C(OCCN2CCN(CCCc3ccccc3)CC2)c2ccc(F)cc2)cc1` was tested, and the Inhibition index was -0.1375. Work on `CCN(CC)CCOC(=O)C(c1ccccc1)c1ccccc1.Cl` [ADIPHENINE HYDROCHLORIDE] yielded an Inhibition index of 0.1368. With `CN1C[C@H](CNC(=O)OCc2ccccc2)C[C@@H]2c3cccc4c3c(cn4C)C[C@H]21` [METERGOLINE] the Inhibition index was -0.1165. With `COc1cc(C)c(/C=C/C(C)=C/C=C/C(C)=C/C(=O)O)c(C)c1C` [ACITRETIN] the Inhibition index was 0.2609. For `CC(=O)O[C@]1(C(C)=O)CC[C@H]2[C@@H]3C=C(Cl)C4=CC(=O)C5CC5[C@]4(C)[C@H]3CC[C@@]21C` (stereo not given in full), the Inhibition index was 0.4824. `CC(C(=O)O)c1ccc(N2CC=CC2)c(Cl)c1` (stereo not given) [PIRPROFEN] was tested, and the Inhibition index was 0.2333. `CO[C@@H]1[C@@H](O[C@@H]2O[C@H](C)[C@@H](O[C@H]3C[C@@](C)(O)[C@@H](O)[C@H](C)O3)[C@H](N(C)C)[C@H]2O)[C@@H](CC=O)C[C@@H](C)[C@@H](O[C@H]2CC[C@H](N(C)C)[C@@H](C)O2)/C=C/C=C/C[C@@H](C)OC(=O)C[C@H]1OC(C)=O` showed an Inhibition index of 1.276. `N[C@H]1CONC1=O` [LEVCYCLOSERINE] was tested, and the Inhibition index was 1.42. `CN(C)[C@@H]1C(O)=C(C(N)=O)C(=O)[C@@]2(O)C(O)=C3C(=O)c4c(O)cccc4[C@@](C)(O)[C@H]3C[C@@H]12.Cl` [TETRACYCLINE HYDROCHLORIDE] gave an Inhibition index of -0.0001993. In the case of `CCN(CC)CCNC(=O)c1ccc(N)cc1.Cl` [PROCAINAMIDE HYDROCHLORIDE], the Inhibition index was 0.2557. Compound `CN1CCN(C(c2ccccc2)c2ccccc2)CC1.Cl` [CYCLIZINE HYDROCHLORIDE] has an Inhibition index of 0.3956. In the case of `CC(C)NCC(O)c1cc(O)cc(O)c1.CC(C)NCC(O)c1cc(O)cc(O)c1.O=S(=O)(O)O` (stereo not given) [METAPROTERENOL SULFATE], the Inhibition index was 0.06285. For `C[C@]12CC[C@H]3C(=CCc4cc(O)ccc43)[C@@H]1CCC2=O` [EQUILIN], the Inhibition index was 1.282. In the case of `CC(=O)O[C@H]1C[C@@H]2CC[C@@H]3[C@H](CC[C@@]4(C)[C@H]3C[C@H]([N+]3(C)CCCCC3)[C@@H]4OC(C)=O)[C@@]2(C)C[C@@H]1[N+]1(C)CCCCC1.[Br-].[Br-]` [PANCURONIUM BROMIDE], the Inhibition index was 0.06422. Work on `C[C@H](CCc1ccccc1)NC[C@H](O)c1ccc(O)c(C(N)=O)c1` [DILEVALOL] yielded an Inhibition index of 1.277. With `C[C@H](O)[C@H](O)[C@H]1CNc2[nH]c(N)nc(=O)c2N1.Cl.Cl` [SAPROPTERIN DIHYDROCHLORIDE] the Inhibition index was 0.4022. `CCOC(=O)O[C@]1(C(=O)OCCl)CC[C@H]2[C@@H]3CCC4=CC(=O)C=C[C@]4(C)[C@H]3[C@@H](O)C[C@@]21C` [LOTEPREDNOL ETABONATE] was tested, and the Inhibition index was 0.5857. `C[C@]12C/C(=C\O)C(=O)C[C@@H]1CC[C@@H]1[C@@H]2CC[C@@]2(C)[C@H]1CC[C@]2(C)O` gave an Inhibition index of 1.738. `O.O=P(O)(O)C(O)(Cc1cccnc1)P(=O)(O)O` was tested, and the Inhibition index was 0.3004. `NC12CC3CC(CC(C3)C1)C2.NC12CC3CC(CC(C3)C1)C2.O=C(O)/C=C\C(=O)O` was tested, and the Inhibition index was 0.02174. Work on `CCN1CCC[C@H]1CNC(=O)c1c(OC)ccc(Br)c1OC.Cl` yielded an Inhibition index of 0.3465. `CCOc1ccc2ccccc2c1C(=O)N[C@@H]1C(=O)N2[C@@H]1SC(C)(C)[C@@H]2C(=O)[O-].O.[Na+]` [NAFCILLIN SODIUM] gave an Inhibition index of 0.3633. `CC[N+](C)(C)Cc1ccccc1Br.Cc1ccc(S(=O)(=O)[O-])cc1` [BRETYLIUM TOSYLATE] was tested, and the Inhibition index was 0.2627. Work on `Cl.OC(c1cc(C(F)(F)F)nc2c(C(F)(F)F)cccc12)C1CCCCN1` (stereo not given) [MEFLOQUINE HYDROCHLORIDE] yielded an Inhibition index of -0.1263. In the case of `CC(C)(C)NC(=O)[C@H]1CC[C@H]2[C@@H]3CC[C@H]4NC(=O)C=C[C@]4(C)[C@H]3CC[C@]12C` [FINASTERIDE], the Inhibition index was 0.2658. Compound `O=C([O-])C[C@H](O)C[C@H](O)/C=C/c1c(C2CC2)nc2ccccc2c1-c1ccc(F)cc1.O=C([O-])C[C@H](O)C[C@H](O)/C=C/c1c(C2CC2)nc2ccccc2c1-c1ccc(F)cc1.[Ca+2]` [PITAVASTATIN CALCIUM] has an Inhibition index of -0.03681. `CC(=O)OCC(=O)[C@@]1(O)CC[C@H]2[C@@H]3CCC4=CC(=O)CC[C@]4(C)[C@H]3[C@@H](O)C[C@@]21C` [HYDROCORTISONE ACETATE] showed an Inhibition index of 0.145. In the case of `C/C(=C(\CCOC(=O)c1ccccc1)SS/C(CCOC(=O)c1ccccc1)=C(\C)N(C=O)Cc1cnc(C)nc1N)N(C=O)Cc1cnc(C)nc1N`, the Inhibition index was 1.055. Work on `Cl.Nc1c2c(nc3ccccc13)CCCC2` [TACRINE HYDROCHLORIDE] yielded an Inhibition index of 1.442. Compound `CCC(=O)[C@@]1(C)[C@H](C)C[C@H]2[C@@H]3CCC4=CC(=O)C=C[C@]4(C)[C@H]3[C@@H](O)C[C@@]21C` [RIMEXOLONE] has an Inhibition index of 0.1893. Work on `Cl.Nc1nc2ccc(OC(F)(F)F)cc2s1` yielded an Inhibition index of 0.04491. Work on `CS(=O)(=O)O.Cc1ccc2c(c1)c1c3n2CCNC3CCC1` (stereo not given) yielded an Inhibition index of 0.5995. With `CC(C)(C)NCC(O)c1ccc(O)c(CO)c1` (stereo not given) [ALBUTEROL] the Inhibition index was 0.0995. Compound `CC[N+](C)(CC)CCC[n+]1c(-c2ccccc2)c2cc(N)ccc2c2ccc(N)cc21.[I-].[I-]` [PROPIDIUM] has an Inhibition index of 0.2273. With `Cc1cc(C(C)(C)C)c(O)c(C)c1CC1=NCCN1.Cl` [OXYMETAZOLINE HYDROCHLORIDE] the Inhibition index was 0.08485. Work on `O=C(O[C@H]1C[N+]2(CCCOc3ccccc3)CCC1CC2)C(O)(c1cccs1)c1cccs1.[Br-]` [ACLIDINIUM BROMIDE] yielded an Inhibition index of 0.1807. For `CN1CCc2cccc3c2[C@H]1Cc1ccc(O)c(O)c1-3.CN1CCc2cccc3c2[C@H]1Cc1ccc(O)c(O)c1-3.Cl.Cl.O` [APOMORPHINE HYDROCHLORIDE], the Inhibition index was 0.4481. `C[C@]12COC(=O)C[C@@H]1CC[C@@H]1[C@@H]2CC[C@@]2(C)[C@H]1CC[C@]2(C)O` [OXANDROLONE] gave an Inhibition index of 0.1105. For `CC(C)n1c(/C=C/[C@H](O)C[C@H](O)CC(=O)[O-])c(-c2ccc(F)cc2)c2ccccc21.[Na+]`, the Inhibition index was -0.06663. `CC(=O)N[C@@H](CC(=O)O)C(=O)N[C@@H](CCC(=O)O)C(=O)O` [ISOSPAGLUMIC ACID] gave an Inhibition index of 0.8884. With `CCN1CCN(C(=O)N[C@@H](C(=O)N[C@@H]2C(=O)N3C(C(=O)O)=C(CSc4nnnn4C)CS[C@H]23)c2ccc(O)cc2)C(=O)C1=O.O.O` [CEFOPERAZONE DIHYDRATE] the Inhibition index was 0.2339. Work on `N=C(N)c1ccc(OCCCCCOc2ccc(C(=N)N)cc2)cc1.O=S(=O)(O)CCO.O=S(=O)(O)CCO` [PENTAMIDINE ISETHIONATE] yielded an Inhibition index of -0.04121. Work on `Nc1cccc2c1C(=O)N(C1CCC(=O)NC1=O)C2=O` (stereo not given) [POMALIDOMIDE] yielded an Inhibition index of -0.01474. Work on `COC(c1ccccc1)(c1ccccc1)C(Oc1nc(C)cc(C)n1)C(=O)O` (stereo not given) yielded an Inhibition index of 1.459. Compound `CC(=O)[N-]S(=O)(=O)c1ccc(N)cc1.O.[Na+]` [SULFACETAMIDE SODIUM] has an Inhibition index of 0.002362. Compound `CN(C)CCc1c[nH]c2ccc(Cn3cncn3)cc12.O=C(O)c1ccccc1` [RIZATRIPTAN BENZOATE] has an Inhibition index of 0.7991.
